Compound activity: PubChem BioAssay, National Center for Advancing Translational Sciences (NCATS)
Compounds with a hit are over-represented: about 8.8% of the library has one in this group of screens.
HT1080-NT tox: kills 2HG-producing HT-1080-NT fibrosarcoma cells; HT-1080-NT fibrosarcoma viability, CellTiter-Glo ATP luminescence, 48 h; Potency, µM (top dose mostly 46.1 µM), for the others: at the highest dose activity, negative = less viability, hits mostly cytotoxic; 360,000 compounds, 1.6% hits;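 note: NT is the 2HG producing partner of a matched IDH1 knockdown line; potency is the fitted concentration of half-maximal effect; 0% = DMSO-treated cells and -100% = media-only wells without cells; nearly all actives have a fitted effect of over 55% in size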
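Compounds were tested in concentration-response format on HT-1080-NT cells for 48 hours at 37 degrees C. Cell viability came from CellTiter-Glo luminescence; curves were classified by r2, response magnitude and activity.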
HT1080 IDH1KD tx: toxicity to HT-1080 IDH1 knockdown cells (counter line); HT-1080 IDH1 knockdown viability, ATP luminescence, 48 h; Potency, µM (highest dose often 46.1 µM), without a hit: at the highest dose activity, negative = toxicity, actives largely listed as cytotoxic; 360,000 compounds, 2% hits; AID 686971;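 note: potency is the fitted concentration of half-maximal effect; 0% = DMSO wells and -100% = cell-free medium wells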
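IDH1KD HT-1080 cells, 750/well, RPMI + 5% FBS; compound pinned after 2 h settling; 48 h, 37 °C; CellTiter-Glo luminescence; % activity normalised to DMSO and no-cell wells; curves fitted, classed by r2 and efficacy.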
KB-V1 MDR tox: kills drug-selected multidrug resistant KB-V1 cells | KB-V1 MDR cells viability, CellTiter-Glo, 72 h | Potency, µM (doses to about 46.1 µM), usual class: cytotoxic | 400,000 compounds, 3.4% hits; note: potency is the fitted concentration of half-maximal effect; nearly all actives have a fitted effect of over 60% in size
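Readout: CellTiter-Glo luminescence, 10 min after addition. Cells: KB-V1 MDR subline, 72 h at 37 degrees C with compound. Analysis: corrected, normalized data fitted to concentration-effect curves.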
KB-3-1 tox: kills parental KB-3-1 adenocarcinoma cells. 400,000 compounds, 1.4% hits. KB-3-1 viability, CellTiter-Glo ATP luminescence, 72 h. Potency, µM (doses to about 46.1 µM), usual class: cytotoxic. AID 1347075; note: potency is the fitted concentration of half-maximal effect; nearly all actives have a fitted effect of over 60% in size
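Parental KB-3-1 viability, qHTS format: 72 h compound exposure, 37 °C; CellTiter-Glo; media-only wells and DMSO plates as controls; concentration-effect fits on corrected data.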
IL-1B inflam inh: inflammasome signaling inhibition, IL-1 beta readout; THP-1 LPS/ATP IL-1B secretion, AlphaLISA, 16 h; stronger effect = lower value; 360,000 compounds, 4.7% hits; activity change, % at 57.5 µM; in the data active = activity change below about -50%; inconclusive = mostly about -30% to -49%
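THP-1 cells pretreated 1 hr with compounds (up to 57.5 uM final), then stimulated with LPS (250 ng/mL final) plus ATP (1.25 mM final); secreted IL-1B measured by AlphaLISA after 16 hr, decreased signal indicating inhibition.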
Numbers without * were called inactive; i = inactive; ? = inconclusive; · = no result given; ! = not active in a repeat. Unless noted, calls come from the whole dose curve; as a rule, active = well fitted curve in the direction sought with a large enough effect; inconclusive = small, poorly fitted or top-dose-only effect, or another doubt; inactive = no such curve, though single readings can be large; an effect the other way counts as inactive or inconclusive. Unless noted, % is set by controls: 0 for no effect and ±100 for the full control effect.

SMILES	HT1080-NT tox	HT1080 IDH1KD tx	KB-V1 MDR tox	KB-3-1 tox	IL-1B inflam inh
CC1=C(C(=O)OCc2ccc(C)cc2)C(c2ccc(O)c([N+](=O)[O-])c2)NC(=O)N1 (stereo not drawn)	2%	12%	i	i	22
CC(=NNC(=S)N1CCCCCC1)c1cccc2cccnc12	-8%	?	3.7µM*	?	-101*
COc1ccccc1NC(=O)CSc1c2c(nc3ccccc13)CCC2	-6%	-26%	?	i	?
O=C(Nc1ccc(F)cc1)C(Sc1nc2ccccc2[nH]1)c1ccccc1 (stereo not drawn)	?	?	?	?	-54*
Cc1cccc(N=Nc2cnc(N)s2)c1	-2%	0%	i	i	-65*
CSc1nc2cc(S(=O)(=O)N3CCOCC3)ccc2s1	-2%	-21%	i	?	3
COc1ccc(CN(C)CC2CCCN(CCc3ccccc3C)C2)cc1O (stereo not drawn)	?	?	i	i	-52*
CC(C)N1CN(c2ccccc2)C(=S)N(c2ccccc2)C1	9%	18%	i	i	11
COc1ccc(-c2nc3cc(C)c(Br)c(C)n3c2Cc2ccccc2C(F)(F)F)cc1OC	15%	10%	i	i	-5
CC[C@H](C)[C@H]1O[C@]2(CC[C@@H]1C)C[C@@H]1C[C@@H](CC=C(C)[C@@H](O[C@H]3C[C@H](OC)[C@@H](O[C@H]4C[C@H](OC)[C@@H](O)[C@H](C)O4)[C@H](C)O3)[C@@H](C)C=CC=C3CO[C@@H]4[C@H](O)C(C)=C[C@@H](C(=O)O1)[C@]34O)O2	2.9µM*	4.1µM*	23µM*	7.3µM*	-29
CCC(C)(C)n1nnnc1CN1CCC(NC(=O)c2ccc(Br)cc2)CC1	2%	1%	i	i	-8
NC(=O)CN1C(=O)C(O)(CC(=O)/C=C\c2ccc3c(c2)OCO3)c2ccccc21 (stereo not drawn)	?	?	i	i	-88*
COc1ccc(C(=O)c2sc(Nc3ccccc3)nc2N)cc1	-16%	-18%	13µM*!	i	-77*
C=C1C(=O)C23CCC4C(C)(C(=O)OC)CCCC4(C)C2CCC1(O)C3 (stereo not drawn)	9.2µM*	2.3µM*	18µM*	?	-103*
O=C(Nc1nc2ccc(F)cc2s1)C1CCN(S(=O)(=O)c2cc([N+](=O)[O-])ccc2Cl)CC1	?	?	15µM*	15µM*	-91*
O=C(NC1CCCCC1)C1CC(=O)N(Cc2ccccc2)C1 (stereo not drawn)	11%	10%	i	i	-7
CC(C)(C)C1CCc2onc(C(=O)N3CCOCC3)c2C1 (stereo not drawn)	27%	3%	21µM*	i	-9
OC1CCN(c2cc(-c3ccccc3)nc3cc(-c4ccc(F)cc4)nn23)CC1	10%	2%	i	i	-8
COc1ccc(C(=O)Nc2ccc(C(=O)c3ccccc3)cc2)cc1	?	?	?	i	32
Cc1cc(=O)oc2c(C(=O)/C=C\c3cccs3)c(O)ccc12	?	21µM*	i	?	-99*
Cc1cc(Nc2ccccc2O)nc(C)n1	·	·	?	i	·
CCn1c(SCc2nc3ccccc3[nH]2)nnc1-c1cccs1	-3%	1%	8.2µM*	i	-10
COc1cc(NC(=O)c2ccccc2F)c(OC)cc1NC(=O)CN1CCCCC1	-14%	-20%	i	i	-57*
CC(=O)n1cc(CO)c2ccccc21	-2%	-4%	i	i	30
Cc1ccc(Cl)cc1N1CCN(C(=O)Cn2nc(C)n3c(cc4sccc43)c2=O)CC1	·	·	i	i	·
SMILES	HT1080-NT tox	HT1080 IDH1KD tx	KB-V1 MDR tox	KB-3-1 tox	IL-1B inflam inh
COC(=O)CNC(=O)C(Cc1ccccc1)NS(=O)(=O)c1ccc2c(c1)c(=O)n(C)c(=O)n2C (stereo not drawn)	-14%	0%	i	i	-17
COCCN=C1Sc2nc3ccc(C)cc3cc2CN1Cc1cccs1	-14%	-15%	i	i	-87*
COc1cccc(C(=O)Nc2ccccc2C(=O)NC2CC2)c1	-2%	-5%	i	i	?
O=C1C=CC(=O)c2c(O)c(N3CCN(CCOCCO)CC3)c(Br)c(O)c21	?	5.8µM*	4.1µM*	5.2µM*	-117*
O=C(Nc1ccc(Cl)cc1)C1CCCN(c2ncnc3c2nc2n3CCCCC2)C1 (stereo not drawn)	?	?	i	?	-59*
Cc1ccc2c(c1)nnn2C1CCN(CC(=O)Nc2ccccc2N2CCOCC2)CC1	?	?	?	i	-53*
Cc1ccc(C(=O)NC(=C(Cl)Cl)S(=O)(=O)c2ccc(C)cc2)cc1	?	?	i	i	-104*
Cn1c(Cl)cnc1C1CC(=O)c2cc(Cl)ccc2O1 (stereo not drawn)	?	9.2µM*	?	?	-95*
COc1ccc(-c2sc(N)nc2-c2ccccc2)cc1	·	·	i	i	·
CC(=O)Nc1cc(N=Cc2ccc(O)cc2O)c(Cl)cc1Cl	?	18µM*	i	i	-102*
O=C(Nc1ccc(F)c(Cl)c1)c1cc(C2CCCCN2C(=O)c2cccs2)on1 (stereo not drawn)	-21%	-9%	i	23µM*	-15
O=[N+]([O-])c1ccc(C=NNc2ccccc2)cc1	-10%	?	i	i	-6
CCOc1ccc(OCC(=O)Nc2cccc(S(=O)(=O)NC3=NCCC3)c2)cc1	-13%	-23%	i	?	37
Oc1ccc(C[C@H]2CNC(=S)N2CC2CCCN2C[C@H](Cc2ccc(O)cc2)N2C[C@H](Cc3ccccc3)N(CC3CCCCC3)C2=S)cc1 (stereo partly drawn)	-25%	-27%	i	i	-72*
CN(C)c1nc2c(N)ncnc2n1C1OC(CO)C(O)C1O (stereo not drawn)	9%	27%	i	i	1
Cc1ccc2c(c1)sc1nc(-c3cc4ccccc4oc3=O)cn12	·	·	i	i	·
Cc1ccccc1NC(=O)Cc1nc(COC(=O)c2cccc([N+](=O)[O-])c2)cs1	5%	5%	i	i	0
CNc1nc(NCc2ccccc2)c2sccc2n1	?	?	i	i	-18
COc1cccc(C(=O)NCC2CCCN(C(=O)Cc3cccc(C)c3)C2)c1OC (stereo not drawn)	1%	2%	i	i	20
O=C(CC1(O)C(=O)N(Cc2ccccc2)c2ccccc21)c1ccc2c(c1)OCO2 (stereo not drawn)	0%	-12%	i	i	13
COc1ccc(NC(=O)c2ccc(Cl)c(S(=O)(=O)N3CCc4ccccc4C3)c2)cn1	-24%	-12%	4.6µM*	i	-16
Clc1cncc(Cl)c1NNc1c2ccccc2nc2ccccc12	0%	-7%	i	i	19
Cc1nc(-c2ccc(NC(=O)c3ccccc3Br)cc2)cs1	-2%	-10%	i	i	-52*
Cc1c(-c2cccc(Cl)c2)nc2ccccc2c1C(=O)OCC(=O)Nc1ccc2c(c1)OCO2	-24%	?	?	?	-59*
